The experiment in a line: cell-free HIV fusion peptide-binding blockers – biochemical, uHTS, fluorescence dequenching, primary screen (AID 1986). The conditions noted are these: 30 min, stronger effect = higher value.
[1] abbreviates: measured here: repeat confirmation average inhibition, at 18.6 µM.

Each structure is given as a SMILES string. In all, about 290,000 compounds went through this assay and about 890 (0.31%) were called active. Cut-off read from the data, not from the text of the source: active = inhibition mostly above about 52% (no sharp cut-off); inactive = mostly below about 76%. The list comes from a sample in which actives are over-represented; it also holds similar structures and randomly drawn compounds.

`CCCCc1ccc(-c2csc(/C(C#N)=C/c3ccc(C)o3)n2)cc1`: the inhibition (in general, the relative decrease from the control value, in per cent) (at 20 µM) was 0.2% (inactive). The same measure, in the same setting: to `CCNC(=O)COc1ccc(OCc2ccccc2)cc1` belongs 2% (inactive); to `NC(=O)c1ccccc1NCC(=O)c1ccc(Cl)cc1`, 1.4% (inactive); to `O=C(c1ccco1)N1CCN(c2ccc([N+](=O)[O-])c(N3CCOCC3)c2)CC1`, 0.8% (inactive). The same measure, in the same setting: in the case of `CCOC(=O)c1c(-c2ccccc2)csc1NC(=O)/C(C#N)=C/c1ccc(OC)c(OC)c1` it was 24.6% (inactive). Still for that read-out and setting: to `CCc1nnc(SCC(=O)N2CCCC(N3CCN(c4ccccc4C)CC3)C2)o1` (configuration not stated) belongs -0.2% (inactive).

For the compound `Cc1ccc(C(=O)NN2C(=O)/C(=C/c3cn(C)c4ccccc34)SC2=S)cc1`, the inhibition reads like this: (at 20 µM) 86.9% (active); under setting [1], 91.3%. Regarding `COc1ccc(OC)c(/C=N/NC(=O)CNC(=O)c2cccc3ccccc23)c1`, the inhibition (at 20 µM) was -1.3% (inactive).

Take `CC(C)(C)n1nc2c(c1NC(=O)Cc1cccc3ccccc13)CS(=O)C2` (configuration not stated): the inhibition (at 20 µM) is -1.8% (inactive). On to `N#C/C(=C\c1ccco1)C(=O)Nc1cccc2ncccc12`, for which the inhibition (at 20 µM) is 1.5% (inactive). Same read-out and setting: in the case of `CCCCCCCCn1ccc(=N)cc1` it was -1.2% (inactive); in that of `COc1ccc2c(CC(=O)Nc3ncc(C)s3)coc2c1`, 1.1% (inactive). Regarding `COc1cc(/C=C2/SC(=O)N(Cc3ccccc3)C2=O)ccc1OCc1ccncc1`, the inhibition (at 20 µM) was -4.2% (inactive). Same read-out and setting: to `Cc1ccc(C)c(NC(=O)CSc2nnc(C3CCCCC3)o2)c1` belongs -1.1% (inactive). Regarding `O=C(Nc1ccc2nc(-c3ccco3)c(-c3ccco3)nc2c1)N1CCCCCC1`, the inhibition by setting is: (at 20 µM) 55.6% (inactive); under setting [1], 19.7%. As to `O=C(O)CC(C(=O)O)N1C(=O)/C(=C/c2ccc(-c3nc4ccccc4s3)o2)SC1=S` (configuration not stated), the inhibition by setting is: (at 20 µM) 99% (active); under setting [1], 66.9%. With `CC(C)(C)c1ccc(C(=O)Nc2cccc3ncccc23)cc1`, the inhibition runs as follows: (at 20 µM) 62% (active); under setting [1], 65.1%. Take `O=C(O)c1ccc(-n2c(O)c(C=C3N=c4ccccc4=N3)sc2=S)cc1`: the inhibition (at 20 µM) was 33.3% (inactive). The same measure, in the same setting: to `CCOC(=O)N1CCN(C(=O)c2cc3c(=O)n4cccc(C)c4nc3s2)CC1` belongs 1.5% (inactive). The same measure, in the same setting: in the case of `CC(C)CNC(=O)c1cccc(NC(=O)CCc2ccccc2)c1` it was 0.2% (inactive).

For the compound `CC(C)N1CCc2c(sc(NC(=S)NC(=O)c3ccccc3)c2C#N)C1`, the inhibition (at 20 µM) was 81% (active). In the case of `Cc1ccc(S(=O)(=O)/N=C2/NC(=O)/C(=C/c3ccncc3)S2)cc1`, the inhibition (at 20 µM) is 0.8% (inactive).

Turning to `Cc1occc1-c1nnc(SCC(=O)N2CCN(c3ccccc3F)CC2)n1C`, the inhibition (at 20 µM) is 0.2% (inactive). On the same count and under the same terms, to `Nc1ccc2c3c(cccc13)C(=O)N(c1ccccc1)C2=O` belongs 142% (inactive); to `COc1ccc2cc(CN(CC3CCCO3)S(=O)(=O)c3ccccc3)c(=O)[nH]c2c1` (configuration not stated), 1.4% (inactive); to `COc1ccc(OC)c(CNC(=O)CCSCc2ccc(F)cc2Cl)c1`, 0% (inactive).

Turning to `O=C(N/N=C/c1cc(Br)cc(Br)c1O)c1ccncc1`, the inhibition reads like this: (at 20 µM) 103% (active); under setting [1], 59.2%.

For the compound `CC(=O)N(CCC(c1ccco1)C(C)C)Cc1ccc(Cl)cc1` (configuration not stated), the inhibition (at 20 µM) is -0.3% (inactive). Same read-out and setting: to `COc1ccccc1-c1ccc(/C=C2/C=C(CC(C)C)OC2=O)o1` belongs 40.1% (inactive); to `CCOC(=O)C1=C(C)C2C3C(=O)N(c4cc(C)ccc4C)C(=O)C3C1(C)C1C(=O)N(c3cc(C)ccc3C)C(=O)C21` (configuration not stated), -0.1% (inactive); to `Cc1ccc(OCC(=O)N/N=C\c2ccc(-c3cccc(C(=O)O)c3)o2)c(C)c1`, 56.8% (active). The same measure, in the same setting: in the case of `O=C(CSc1n[nH]c(=O)[nH]c1=O)NC1CCCCC1` it was -0.2% (inactive). With `CCOC(=O)C1=C(C)NC(=O)NC1c1ccc(OCC(=O)OC)c(OC)c1` (configuration not stated), the inhibition (at 20 µM) was -0.4% (inactive). On the same count and under the same terms, to `Cc1cc(C)c(C)c(N=Nc2nc3ccccc3n2C)c1C` belongs -5.2% (inactive); to `O=C1C=C(N2CCCCCC2)C2(CCCCC2)O1`, 0.8% (inactive). The same measure, in the same setting: to `CCCC1C2CN(C(C)C)CC=C2C(C#N)=C(N)C1(C#N)C#N` (configuration not stated) belongs -3.6% (inactive). On the same count and under the same terms, to `CC1(C)OC(=O)C(=Cc2ccc(-c3ccc(Cl)c(C(=O)O)c3)o2)C(=O)O1` belongs 36.9% (inactive); to `O=[N+]([O-])c1cc(Cl)cc(/C=N/Nc2nc3ccccc3s2)c1O`, 31.5% (inactive).

Take `COc1ccc(N2CC(C(=O)NCCc3c[nH]c4ccccc34)CC2=O)cc1` (configuration not stated): where the note is “at 20 µM”, the inhibition was 0.2% (inactive). For the compound `CCOc1ccc(-c2nn(-c3ccccc3)cc2/C=C2\SC(=S)N(C3CCS(=O)(=O)C3)C2=O)cc1` (configuration not stated), the inhibition runs as follows: (at 20 µM) 78.9% (active); under setting [1], 85%. With `COc1cccc(N=C2NC(=O)/C(=C/c3cc([N+](=O)[O-])ccc3O)S2)c1`, the inhibition (at 20 µM) was 64.2% (inactive) and the inhibition under setting [1] turned out to be 33%. Consider `O=C(NCc1ccc(OC(F)(F)F)cc1)C1CC(c2cccc(F)c2)=NO1` (configuration not stated), for which, for the setting “at 20 µM”, the inhibition was 0.2% (inactive).

`O=C1/C(=C/c2ccco2)CCc2ccccc21`: under “at 20 µM”, the inhibition is 57.7% (active). For `COC(=O)c1nn(-c2ccc(OC)cc2)ccc1=O`, where the note is “at 20 µM”, the inhibition was -2.9% (inactive). Still for that read-out and setting: in the case of `O=C(Nc1ccc([N+](=O)[O-])cn1)C1CC2CCC1C2` (configuration not stated) it was 1.2% (inactive).
